Assay outcomes: PubChem BioAssay, several laboratories
Most compounds without a hit are left out; they make up all but 4.7% or so of the library.
RecA splice inh – Mtb RecA intein splicing inhibitors, primary screen, biochemical, fluorescence, HTS | inhibition, % (test concentration not listed) | 0.75% of 290,000 active | Protein RecA (Mycobacterium tuberculosis (strain ATCC 25618 / H37Rv)), P9WHJ3 | cell-free RecA intein splicing | AID 2221, 2009; in the data active = inhibition above about 30%;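 also: 0% = vehicle wells and 100% = reference inhibitor control wells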
DUSP3 inh – VHR1 phosphatase inhibitors, primary screen, biochemical, absorbance, uHTS. Dual specificity protein phosphatase 3 (Homo sapiens), P51452. recombinant VHR phosphatase, pNPP absorbance. inhibition, % at 13.3 µM. 0.52% of 290,000 active; in the data active = inhibition above about 50%
3CLpro inhibitor – SARS-CoV 3CLpro protease inhibitors, primary screen, biochemical, quenched FRET; Replicase polyprotein 1ab (Severe acute respiratory syndrome coronavirus), P0C6X7; recombinant SARS-CoV 3CLpro, quenched FRET peptide cleavage; inhibition, % at 6 µM; 0.14% of 290,000 active; AID 1706, 2009; in the data active = inhibition above about 12%
FBA Mtb inh – Mtb FBA enzyme inhibitors, primary screen, biochemical, fluorescence, strain H37Rv; purified M. tuberculosis FBA, fluorescence read-out; inhibition, % at 1 µM; 2.3% of 360,000 active; in the data active = inhibition above about 27%;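 also: 0% = vehicle and 100% = reference inhibitor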
Target sequence (P9WQA3 whole entry, looked up): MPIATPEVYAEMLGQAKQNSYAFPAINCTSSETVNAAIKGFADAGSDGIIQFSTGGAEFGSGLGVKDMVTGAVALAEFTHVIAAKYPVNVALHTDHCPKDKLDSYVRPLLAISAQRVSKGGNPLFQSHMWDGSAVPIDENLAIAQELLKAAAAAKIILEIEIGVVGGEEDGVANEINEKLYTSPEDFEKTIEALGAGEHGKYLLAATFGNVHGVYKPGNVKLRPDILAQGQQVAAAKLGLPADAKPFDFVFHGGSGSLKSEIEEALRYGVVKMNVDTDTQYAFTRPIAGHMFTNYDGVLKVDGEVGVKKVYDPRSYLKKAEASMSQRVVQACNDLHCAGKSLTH
CCHF vOTU inh – CCHFV vOTU protease inhibitors, primary screen, biochemical, Pep-AMC substrate, fluorescence. 0.55% of 370,000 active. AID 651958, 2012. inhibition, % at 11.5 µM. Crimean-Congo hemorrhagic fever virus L polyprotein viral ovarian tumor (vOTU) protease …; also: 0% = vehicle wells with enzyme and 100% = no enzyme wells
GDH-TPI inh – GDH-TPI coupling enzyme inhibitors, primary screen, artefact control for M. tuberculosis FBA inhibitor project, biochemical, absorbance, full deck | GDH-TPI coupled enzyme counterscreen, NADH absorbance | inhibition, % at 4.8 µM | 1.2% of 360,000 active | AID 588335, 2011;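 also: 0% = DMSO wells and 100% = wells lacking the enzyme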
An asterisk follows results filed as active; i = inactive; . = not tested or not shown; + = active, no number. Rule as the data show it, unless noted: active = inhibition above about 30%; inactive = the rest.

SMILES | RecA splice inh | DUSP3 inh | 3CLpro inhibitor | FBA Mtb inh | CCHF vOTU inh | GDH-TPI inh
Cc1ccc(C=NNc2nc3c([nH]2)c(=O)n(C)c(=O)n3C)cc1 | . | . | . | 5 | 13 | 46*
C=CCN=C1S/C(=C\N(C)C)C(=O)N1S(=O)(=O)c1ccc(C)cc1 | . | . | . | -3 | 10 | 36*
Nc1ccc2nc(CN3CCOCC3)[nH]c2c1 | 42* | 12 | 0 | 1 | -3 | 1
CN(Cc1cnc2nc(N)nc(N)c2n1)c1ccc(C(=O)NC(CCC(=O)O)C(=O)O)cc1 (stereo unspecified) | . | . | . | 74* | -76 | 21
BrC(=C\c1ccccc1)/C=N/Nc1ccc2nncn2n1 | 3 | 4 | 3 | -1 | 4 | 32*
CC1CCN(N=Nc2nc3c([nH]2)c(=O)n(C)c(=O)n3C)CC1 | . | . | . | -2 | 28 | 31*
O=C(Nc1ccc(N2CCOCC2)cc1)c1cnsn1 | 1 | 10 | 0 | 0 | 8 | 30
Nn1c(Cc2ccccc2)n[nH]c1=S | 0 | 15 | -1 | 2 | -11 | -1
COc1cccc(CNC(=O)COc2cc3c(c4oc(=O)cc(C)c24)CCC(C)(C)O3)c1 | 1 | 17 | 2 | 168* | -82 | 20
Cc1c(CCC(=O)N2C[C@H]3C[C@@H](C2)c2cccc(=O)n2C3)c(=O)oc2c(C)c(O)ccc12 | . | . | . | 191* | -178 | 8
CC(C)c1cccc(-c2ccc3c(c2)S(=O)(=O)c2cccc(C(=O)NCc4ccco4)c2C3=O)c1 | . | . | . | 6 | 4 | 20
COc1ccc(NS(=O)(=O)c2ccc(C(=O)N(C)Cc3cccs3)cc2)cc1 | . | . | . | 4 | -11 | -2
CN(CCOc1ccc(Cl)cc1)C(=O)c1ccc(S(=O)(=O)N2CCOCC2)cc1 | 5 | -14 | 1 | 5 | -10 | 6
Cc1cc(Nc2ccc(Cl)c(C(F)(F)F)c2)cc(=O)n1-c1ccc(Cl)c(C(F)(F)F)c1 | . | . | . | . | 11 | .
O=C(NC1CCCC1)C1C(c2ccc(C(F)(F)F)cc2)=Nc2ccccc2N1C(=O)c1cc2ccccc2[nH]1 (stereo unspecified) | . | . | . | . | 21 | .
Cc1ccc(NC(=O)c2ccc3nc(N4CCOCC4)sc3c2)c(Cl)c1 | 2 | 56* | -1 | 0 | 11 | 0
COC(=O)C1=CN(C(C)C)C=C(C(=O)OC)C1c1cccc(OC)c1 | -211 | 16 | 0 | + | -211 | 17
COc1ccc(OC)c(CCNC(=O)c2ccc3c(c2)N(Cc2ccc(F)cc2)CCS3)c1 | 2 | 39 | 8 | 22 | . | 1
Clc1cccc(Cc2c(-c3ccco3)nc3c4ccccc4ccn23)c1 | . | . | . | . | 4 | .
CC(=O)N1CCN(c2cc(-c3ccccc3)nc3cc(-c4cccc(Cl)c4)nn23)CC1 | . | . | . | 11 | -8 | 7
COc1ccc(/C=C(/NC(=O)c2ccccc2)C(=O)N/N=C/c2cccs2)cc1OC | 1 | 24 | 3 | -2 | -2 | 69*
Cn1cnc([N+](=O)[O-])c1S(=O)(=O)Oc1ccccc1 | . | . | . | -4 | 8 | 0
N#Cc1cc2c(=O)n3ccccc3nc2n(Cc2cccnc2)c1=O | . | . | . | + | -156 | 1
O=C(N/N=C\C=C\c1ccc2c(c1)OCO2)c1ccc(F)cc1 | 0 | 0 | 0 | 6 | -4 | 30
COc1ccc(C#Cc2ccc3c(c2)O[C@H](CN(C)S(=O)(=O)c2ccccc2F)[C@H](C)CN([C@H](C)CO)S3(=O)=O)cc1 | . | . | . | 11 | 1 | .
